Data on 73 compounds can be found in PubChem BioAssay AID1345083 (National Center for Advancing Translational Sciences (NCATS), 2018).

The whole screen tested about 94,000 compounds, of which about 6,200 (6.6%) were called active. A call without a number means that no potency is given here. Not shown: some 31% with an inconclusive outcome. The call rests on the fitted dose curve; in most records, active means well fitted inhibition curve with a large enough effect; inconclusive means small, poorly fitted or top-dose-only effect; inactive means flat fitted curve, though single readings scatter. For the sample, actives were picked, then their nearest neighbours and some compounds at random.
Potency means the concentration at half of the fitted maximal effect.

The assay is described as follows: Cytotoxic Profiling in HEK 293 Cell Line of Diverse Libraries Using Quantitative High-Throughput Screening. Further: nearly all actives have a fitted effect of over 60% in size. Particulars: HEK 293 viability, ATP luminescence (CellTiter-Glo), 48-72 h; series mostly up to 115 µM. Summed up:
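250 HEK 293 cells/well; compound by pintool; incubated 48 or 72 hr at 37 degree Celsius; CellTiter-Glo added, 10 min RT, luminescence imaged.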
(Cellular ATP, detected with luciferase, serves as a proxy for viable cell number.)
For `CCCc1nc(NCC(c2ccccn2)N2CCOCC2)c2cnn(C)c2n1` (stereo not drawn), the Potency result is “inactive”.

As to `CN(Cc1cccnc1)C1CN(C(=O)c2ccnn2C)C1`, the Potency result is “inactive”.

On to `O=C(NCc1ccccn1)c1ccc2nccn2c1`, for which the Potency result was “inactive”. As to `CC1CCN(C(=O)c2ccccc2OCC2CCCN(Cc3cncs3)C2)CC1` (stereo not drawn), the Potency entry is “inactive”.

With `NCc1ccc(-c2cncnc2)cc1`, the Potency entry was “inactive”. Regarding `COCCN1C(=O)CS(=O)C12CCN(C(=O)NC1CCCC1)CC2` (stereo not drawn), the Potency result was “inactive”. For `CN(C)CCNC(=O)[C@H]1C[C@@](C)(C(=O)O)N(C)[C@H]1c1ccc(Cl)cc1` the value was “inactive”; for `CN1CC(=O)N(c2cccnc2)Cc2c1ncnc2N1CCN(c2ccccn2)CC1`, “inactive”; for `COc1ccc2[nH]c(C(=O)N[C@@H]3CN(S(C)(=O)=O)C[C@H]3CN(C)C)cc2c1`, “inactive”. For `COc1ccccc1N1CCCc2ncc(C(=O)N3CCCC[C@@H]3c3ccccc3)cc21`, the Potency is 89.1 µM (active). As to `N#Cc1cccc(CN2CCCN(S(=O)(=O)c3ccccc3)CCC(=O)NCC2)c1`, the Potency result is “inactive”.

Consider `O=C(Nc1cnc(-c2cccc(Cl)c2)nc1)c1ccc(F)cc1`, for which the Potency is 44.7 µM (active). Turning to `O=C1NC2(CCN(C(=O)c3ccccc3)C2)COc2ccccc21` (stereo not drawn), the Potency is 100 µM (active). For `COCCn1ccc2c(NC(=O)Cn3nc4c(cc3=O)CCCC4)cccc21` the value was “inactive”. `CCOc1cc(=O)n2c(c1C(=O)NCc1cccc(Cl)c1)CCCC2`: the Potency entry was “inactive”. With `CC1(C)[C@H](Cc2cc(-c3ccccc3)on2)C[C@@H]1NS(C)(=O)=O`, the Potency is 89.1 µM (active). Turning to `O=C1CCC2(CCCN(C(=O)c3ccc(F)cc3)C2)CN1CCc1cnc[nH]1` (stereo not drawn), the Potency entry was “inactive”. `CCCc1sc(NC(=O)C[C@H]2NC(=O)c3ccccc3NC2=O)nc1C(=O)OC`: the Potency entry is “inactive”. For `CN1Cc2ncnc(N3CCCCC3)c2CN(c2ccccc2)C1=O` the value was “inactive”; for `O=C1CCCCCN1C1CCN(Cc2ccc(C(F)(F)F)cc2)CC1`, 31.6 µM (active); for `Cc1cnc(CCNC(=O)c2cn(C)cn2)n1C1CC1`, “inactive”. As for `O=C1NCc2ccccc2CC12CCCCN2Cc1cccc(F)c1F` (stereo not drawn), the Potency was 50.1 µM (active). The entry for `COc1ccc(OC)c(NC(=O)c2cc3n(n2)CC(c2ccc(Cl)cc2)OC3)c1` (stereo not drawn) is “inactive”; for `CCNC(=O)[C@@H]1CCCN1[C@@H](C(=O)NC)c1ccccc1OC` it is “inactive”. Take `CC(=O)N[C@@H]1CN(Cc2cn[nH]c2-c2ccc(F)cc2)C[C@H]1CO`: the Potency entry was “inactive”. The entry for `CCc1noc(-c2cccn3c(CNC(=O)c4cccc(Cl)c4)nnc23)n1` is “inactive”; for `COc1cc(OC)c(NC(=O)N2CCCC2c2nncn2C2CCCC2)cc1Cl` (stereo not drawn) it is “inactive”; for `Cc1ccc(-c2nc(C3CC(=O)N(c4ccc(Cl)cc4)C3)no2)cc1C` (stereo not drawn) it is “inactive”. In the case of `CN1C(=O)C(CC(=O)NCc2ccccc2F)Sc2ncccc21` (stereo not drawn), the Potency entry was “inactive”. `CN1CCCCCCN(S(=O)(=O)N(C)C)CCC1=O`: the Potency result is “inactive”. With `CCOC(=O)[C@H]1[C@@H](O)C(=O)N(Cc2ccccc2)C12CCN([S+](C)(=O)[O-])CC2`, the Potency result is “inactive”. With `COc1ccccc1-c1ccc(CN2CCCCC2C(=O)NCc2cccc(Cl)c2)cc1` (stereo not drawn), the Potency is 22.4 µM (active).

For `O=C(CC1CCCCC1)Nc1ccc(-c2nnc3n2CCCC3)cc1`, the Potency entry is “inactive”. On to `O=C(c1cccc(F)c1)N1CCC(CCOc2ccc(F)cc2)C1` (stereo not drawn), for which the Potency was 44.7 µM (active). Regarding `COc1ccc(NC(=O)N2CCCC(Cc3noc(-c4ccccc4)n3)C2)cc1` (stereo not drawn), the Potency was 35.5 µM (active). `CN(Cc1ccc(OC(F)(F)F)cc1)C(=O)C1(C)CCOCC1`: the Potency result is “inactive”.

Consider `CC(=O)N1CCC(c2nnc3n2C(C(=O)NCCCc2ccccc2)CC3)CC1` (stereo not drawn), for which the Potency result was “inactive”.

Turning to `Cc1ccc(S(=O)(=O)N2CCCC(CCC(=O)N(C)C)C2)cc1` (stereo not drawn), the Potency result is “inactive”. For `O=C(C1CCC1)N1CCC(Oc2cccnc2)C1` (stereo not drawn), the Potency result is “inactive”. For `CN(C)C[C@@H]1CN(Cc2ccccn2)C[C@H]1NC(=O)c1cc(Cl)ccc1F` the value was 44.7 µM (active); for `COc1ccccc1CN1CC[C@H](CNC(C)=O)[C@H](N(C)C)C1`, “inactive”; for `O=C(c1ccccc1)N1CCN(C(=O)c2nc3cccnc3n(C3CC3)c2=O)CC1`, “inactive”. Turning to `O=C(NC1CCN(c2cc(C(F)(F)F)ncn2)CC1)c1ccc(F)cc1`, the Potency entry was “inactive”. As to `CN1C(=O)CCC2(CNC(=O)C3CCC3)CCC=C12` (stereo not drawn), the Potency entry is “inactive”.

With `CN(C)C(=O)c1cc(-c2cccc(C(F)(F)F)c2)c2nncn2n1`, the Potency result was “inactive”.

`O=C(Nc1ccc([C@H]2OCC(=O)N(C3CCOCC3)[C@@H]2CO)cc1)c1ccc(F)c(Cl)c1`: the Potency entry was “inactive”. Turning to `COCC(=O)N1CCN(C(=O)c2cccc(-c3ccc(OC)nn3)c2)CC1`, the Potency entry is “inactive”. For `COc1ccc(-c2ccc(C(=O)N3CCN(C(=O)c4ccccc4OC)CC3)cc2)nn1`, the Potency result is “inactive”.

As to `O=C1Nc2ccc(-c3ccsc3)cc2C(=O)N2CC[C@H](NS(=O)(=O)c3cccs3)[C@@H]12`, the Potency result is “inactive”. On to `O=C(c1ccccc1)N1Cc2ccccc2CC2(CCCN2CC2CCNC2)C1` (stereo not drawn), for which the Potency was 79.4 µM (active). For the compound `Cc1ccc(C(=O)N2C[C@H]3CN(C4CCOCC4)C[C@@]3(C(=O)O)C2)cc1`, the Potency entry was “inactive”. For `CCNC(=O)C1C(c2cccc(NC(=O)c3cccc(C)c3)c2)OC(=O)N1Cc1cccc(Cl)c1` (stereo not drawn), the Potency was 28.2 µM (active). `COc1ccc(Nc2ccc3c(n2)CN(Cc2ccccc2C)C(=O)CO3)cn1`: the Potency is 100 µM (active).

Turning to `c1cc(CN2CCOC[C@H]2c2ncc(-c3ccncc3)[nH]2)ccn1`, the Potency entry is “inactive”.

Take `O=C1CCN(C(=O)C2CCN(S(=O)(=O)Cc3ccccc3)CC2)CCCCCCN1`: the Potency result was “inactive”.

Turning to `COCc1nnc2n1CCC(NC(=O)NCCc1ccccc1)CC2` (stereo not drawn), the Potency entry is “inactive”. Consider `COc1cccc(C(=O)N2CCN(c3nccc(Nc4ccccc4OC)n3)CC2)c1`, for which the Potency result was “inactive”.

`Oc1ccccc1CN1CCOC[C@H]1c1ncc(-c2ccc(C(F)(F)F)cc2)[nH]1`: the Potency is 70.8 µM (active). As for `O=[N+]([O-])c1cccc(-c2noc([C@@H]3C[C@@H](O)CN3Cc3cccc(OC(F)(F)F)c3)n2)c1`, the Potency entry was “inactive”.

On to `COC1C(=O)N(c2cccc(F)c2)C12CCN(C(=O)C1(c3ccccc3)CC1)CC2` (stereo not drawn), for which the Potency is 44.7 µM (active).

Take `Cn1cc(CN2CC[C@H](c3nnc(-c4cccnc4)o3)C2)c2ccccc21`: the Potency entry is “inactive”. For `Cc1ccc2[nH]c(CCCn3cc(-c4nccn4C)nn3)nc2c1C` the value was “inactive”.

In the case of `O=C(C1CCCO1)N1CCC2(CC1)NCCc1c2[nH]c2ccccc12` (stereo not drawn), the Potency entry was “inactive”. Turning to `Cn1cc(CN2CCOC[C@H](Oc3ccc(S(C)(=O)=O)cc3)C2)c2ccccc21`, the Potency was 50.1 µM (active). The entry for `COc1ccc(-c2nnc3n2CCN([S+](C)(=O)[O-])C3)cc1` is “inactive”. For the compound `Cc1ccccc1NC(=O)CN1C(=O)NC(c2ccccc2Cl)C2=C1COC2=O` (stereo not drawn), the Potency entry was “inactive”. For `CCN1c2cc(C(=O)Nc3ccc(F)c(Cl)c3)ccc2C(=O)N2CCCCC21` (stereo not drawn) the value was 39.8 µM (active); for `CSc1ccc(CNC(=O)c2noc(-c3ccc(C)cc3)n2)cc1`, “inactive”; for `CCOC(=O)[C@@H]1[C@@H](OC)C(=O)N(Cc2ccccc2)C12CCN(C(=O)c1ccc(F)cc1)CC2`, “inactive”.

Take `COc1ccc(C(=O)Nc2cc(-c3ccccn3)nn2-c2ccccc2)cc1`: the Potency entry was “inactive”. For `COCCOC1CN(C2CCN(C(=O)C3CCOCC3)CC2)C12CCCCC2` (stereo not drawn) the value was “inactive”. As for `COc1ccc(O[C@H]2COCCN(Cc3nccn3C)C2)cc1`, the Potency entry was “inactive”. For `Cc1ccccc1C(=O)N1C(C(=O)NCC2CCCO2)COC12CCN(C(=O)c1cccs1)CC2` (stereo not drawn) the value was “inactive”.
